Test results as given in PubChem BioAssay (EPA / NIEHS).
The source made the active and inactive calls. Rule for the calls: active = hit-call score of the fitted dose curve at least 0.9, where 1 is the maximum; inactive = score below 0.9.

Columns and labels:
[1] = read-out: Secreted IgG (sIgG), gene 3500; experiment: BSK_BT_sIgG: BioMAP Diversity Plus: BT Assay for Secreted IgG (sIgG) Biomarker Activity (AID 2284226); conditions: primary human B cells with PBMC
How it was run: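 Read-out: ELISA for secreted IgG after 24 h of chemical exposure in a B cell plus PBMC co-culture. Values reflect upward-direction fitting against DMSO negative controls.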

[2] = BSK_BT_Bcell_Proliferation: Viability Assessment in the BioMAP Diversity Plus: BT Assay for B cell Proliferation (AID 2284227); conditions: primary human B cells with PBMC
How it was run: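 Using a human primary B cell–PBMC co-culture, the assay measures total protein by sulforhodamine B absorbance as a gauge of proliferation after 72 h. Analysis followed the positive fitting direction with DMSO as baseline.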

[3] = read-out: Interleukin 6 (IL6), IL6 (gene 3569); experiment: BSK_BT_xIL6: BioMAP Diversity Plus: BT Assay for Interleukin 6 (IL6) Biomarker Activity (AID 2284228); conditions: primary human B cells with PBMC
How it was run: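 B cells and peripheral blood mononuclear cells (human primary co-culture) were dosed with chemical, and after 24 h IL-6 released into the medium was measured by Luminex xMAP. Responses were analysed as gain of signal over DMSO control.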

[4] = read-out: Interleukin 17A (IL17A), IL17A (gene 3605); experiment: BSK_BT_xIL17A: BioMAP Diversity Plus: BT Assay for Interleukin 17A (IL17A) Biomarker Activity (AID 2284229); conditions: primary human B cells with PBMC
How it was run: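 Secreted IL-17A was the measured endpoint, read by Luminex xMAP multiplex in supernatants of a human B cell/PBMC co-culture harvested 24 h after chemical dosing. Signal increase relative to DMSO defined activity.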

[5] = read-out: Tumor necrosis factor (Homo sapiens) (UniProt P01375); experiment: BSK_BT_xTNFa: BioMAP Diversity Plus: BT Assay for Tumor necrosis factor alpha (TNF-alpha) Biomarker Activity (AID 2284230); conditions: primary human B cells with PBMC
How it was run: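 Endpoint derived in the positive direction versus DMSO vehicle. Cells: B cells together with PBMC, exposed 24 h before TNF-alpha in the medium was read on the Luminex xMAP platform.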

[6] = read-out: Vascular cell adhesion molecule 1 (VCAM1), VCAM1 (gene 7412); experiment: BSK_MyoF_VCAM1: BioMAP Diversity Plus: MyoF Assay for Vascular cell adhesion molecule 1 (VCAM1) Biomarker Activity (AID 2284231); conditions: primary human lung fibroblasts
How it was run: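 ELISA read-out of VCAM-1 on human lung fibroblasts 24 h after chemical treatment, with positive-direction curve fitting relative to DMSO controls. Parallel cultures were stained with sulforhodamine B for total protein to flag overt cytotoxicity.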

[7] = UKN2_HCS_IMR90_cell_viability: Viability Assessment in the University of Konstanz (UKN) Leist Lab Neural Crest Cell Migration Assay in human induced IMR90 Pluripotent Stem Cells (UKN2) (AID 2284233);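 note: viability of neural crest cells differentiated from IMR90 iPSC measured by calcein-AM fluorescence imaging; cells exposed to compound for 24 h after a 24 h migration phase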
How it was run: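 Neural crest cells derived from IMR90 iPSC migrate into a stopper-free zone for 24 h in EGF/FGF medium, then are exposed to compound for 24 h. Viability assessed by calcein-AM and Hoechst staining with high-content imaging, fitted bidirectionally versus DMSO.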

Measured: AC50

Tumor necrosis factor (Homo sapiens), sequence (P01375 whole entry, looked up): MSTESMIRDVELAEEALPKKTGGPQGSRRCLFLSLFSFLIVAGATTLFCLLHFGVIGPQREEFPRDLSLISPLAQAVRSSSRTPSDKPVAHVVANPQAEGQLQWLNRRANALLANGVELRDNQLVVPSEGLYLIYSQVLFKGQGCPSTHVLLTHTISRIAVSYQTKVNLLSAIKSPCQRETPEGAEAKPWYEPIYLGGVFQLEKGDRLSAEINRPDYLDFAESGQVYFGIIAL

O=C1c2ccc(O)c(O)c2C(=O)c2c(O)ccc(O)c21
not listed: [7]
inactive: all other assays above

COc1cc(OC)nc(NC(=O)NS(=O)(=O)Nc2ccccc2C(=O)N(C)C)n1
not listed: [7]
inactive: all other assays above

Cc1ccc(C(=O)c2ccccc2)cc1
active: [6] 31.4 µM
not listed: [7]
inactive: all other assays above

O=P(O)(O)CCC(F)(F)C(F)(F)C(F)(F)C(F)(F)C(F)(F)C(F)(F)F
not listed: [7]
inactive: all other assays above

COc1cccc(O)c1
not listed: [7]
inactive: all other assays above

C=CC(=C)CC/C=C(\C)CCC=C(C)C
not listed: [7]
inactive: all other assays above

C=CC(C)(CCC=C(C)C)OC(C)=O (stereo unspecified)
not listed: [7]
inactive: all other assays above

CN(CCO)S(=O)(=O)C(F)(F)C(F)(F)C(F)(F)C(F)(F)C(F)(F)C(F)(F)C(F)(F)C(F)(F)F
not listed: [7]
inactive: all other assays above

C=COC(=O)C(C)(C)CCCCCC
active: [6] 31 µM
not listed: [7]
inactive: all other assays above

CC(C)c1c(C(=O)Nc2ccccc2)c(-c2ccccc2)c(-c2ccc(F)cc2)n1CC[C@@H](O)C[C@@H](O)CC(=O)O
inactive: [7]

Clc1ccc(Nc2nnc(Cc3ccncc3)c3ccccc23)cc1
active: [1] 6.52 µM | [3] 8.4 µM
not listed: [7]
inactive: all other assays above
